Bioassay records (PubChem)
NALP1 yeast inh = blocks the NALP1 inflammasome reconstituted in yeast; S. cerevisiae NALP1/ASC/caspase-1 growth, X-gal OD620, 72 h; inhibition, % at 10 µM; actives 0.61% (n = 280,000); AID 2071; in the data active = inhibition mostly above about 24%, no sharp cut-off; inactive = mostly below about 32%
Hsp70 activator = transcriptional activators of Hsp70; HeLa Hsp70 promoter luciferase reporter, luminescence; scaled: vehicle 0, proteasome-inhibitor control 100%; activation, % at 10 µM; actives 0.04% (n = 200,000); AID 1203;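 active = activation above the mean across all tested compounds plus 3 SD, cutoff set per campaign, cut at about 5.5% in these data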;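 note: 100% = MG132 at 30 µM as the positive control and 0% = DMSO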
HSP90 inh = HSP90 refolding inhibition in rabbit reticulocyte lysate. luciferase refolding luminescence, 3 h. inhibition, % at 5.6 µM. actives 0.91% (n = 290,000). AID 1789;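 active = inhibition above the screen-wide mean plus 3 SD, computed separately per campaign, cut at about 16% in these data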;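 note: 0% = DMSO wells and 100% = 60 µM geldanamycin wells; inhibitors lower the luminescence because luciferase stays unfolded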
HSF1 inh = HSF1 inhibition; NIH3T3-HGL HSE-luciferase, MG132-induced, luminescence 8 h; stronger effect = lower value; activity change, negative = inhibition, % at 7.5 µM (by protocol); actives 0.77% (n = 300,000); AID 2098;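 active = more than half of replicate wells show activity change below -50%, luminescence cut by over half; inconclusive = some wells, but at most half, below -50%; inactive = no replicate well below -50%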;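 note: luciferase reports HSF-1 transcriptional activity via heat shock element; 0% = median of DMSO wells and -100% = zero luminescence signal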
HSF1 activator = increases HSF-1 driven luciferase reporter signal. activation, % at 9 µM. actives 1.7% (n = 300,000). NIH3T3-HGL HSF-1 luciferase reporter, MG132, 8 h; 100% = twice DMSO control signal;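 active = mean replicate activation of at least 50% with a set share of replicates each reaching 50%; inconclusive = only one of those two conditions met; inactive = mean below 50% and too few replicates reaching it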;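 note: 0% = median of the neutral control wells and 100% = twice that signal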
pCIP destab = lowers stability of the mouse p/CIP coactivator protein; Q05BA5; F442A p/CIP-EGFP cells, EGFP fluorescence, 16 h; decrease of EGFP signal, % at 10 µM; actives 0.01% (n = 290,000); AID 1984;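 active = EGFP signal decrease of at least 30% at 10 µM or well 3 SD below plate mean, unless failing retest; inactive = the rest, including hits failing retest or dose response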
Target sequence (Q05BA5 1-1403): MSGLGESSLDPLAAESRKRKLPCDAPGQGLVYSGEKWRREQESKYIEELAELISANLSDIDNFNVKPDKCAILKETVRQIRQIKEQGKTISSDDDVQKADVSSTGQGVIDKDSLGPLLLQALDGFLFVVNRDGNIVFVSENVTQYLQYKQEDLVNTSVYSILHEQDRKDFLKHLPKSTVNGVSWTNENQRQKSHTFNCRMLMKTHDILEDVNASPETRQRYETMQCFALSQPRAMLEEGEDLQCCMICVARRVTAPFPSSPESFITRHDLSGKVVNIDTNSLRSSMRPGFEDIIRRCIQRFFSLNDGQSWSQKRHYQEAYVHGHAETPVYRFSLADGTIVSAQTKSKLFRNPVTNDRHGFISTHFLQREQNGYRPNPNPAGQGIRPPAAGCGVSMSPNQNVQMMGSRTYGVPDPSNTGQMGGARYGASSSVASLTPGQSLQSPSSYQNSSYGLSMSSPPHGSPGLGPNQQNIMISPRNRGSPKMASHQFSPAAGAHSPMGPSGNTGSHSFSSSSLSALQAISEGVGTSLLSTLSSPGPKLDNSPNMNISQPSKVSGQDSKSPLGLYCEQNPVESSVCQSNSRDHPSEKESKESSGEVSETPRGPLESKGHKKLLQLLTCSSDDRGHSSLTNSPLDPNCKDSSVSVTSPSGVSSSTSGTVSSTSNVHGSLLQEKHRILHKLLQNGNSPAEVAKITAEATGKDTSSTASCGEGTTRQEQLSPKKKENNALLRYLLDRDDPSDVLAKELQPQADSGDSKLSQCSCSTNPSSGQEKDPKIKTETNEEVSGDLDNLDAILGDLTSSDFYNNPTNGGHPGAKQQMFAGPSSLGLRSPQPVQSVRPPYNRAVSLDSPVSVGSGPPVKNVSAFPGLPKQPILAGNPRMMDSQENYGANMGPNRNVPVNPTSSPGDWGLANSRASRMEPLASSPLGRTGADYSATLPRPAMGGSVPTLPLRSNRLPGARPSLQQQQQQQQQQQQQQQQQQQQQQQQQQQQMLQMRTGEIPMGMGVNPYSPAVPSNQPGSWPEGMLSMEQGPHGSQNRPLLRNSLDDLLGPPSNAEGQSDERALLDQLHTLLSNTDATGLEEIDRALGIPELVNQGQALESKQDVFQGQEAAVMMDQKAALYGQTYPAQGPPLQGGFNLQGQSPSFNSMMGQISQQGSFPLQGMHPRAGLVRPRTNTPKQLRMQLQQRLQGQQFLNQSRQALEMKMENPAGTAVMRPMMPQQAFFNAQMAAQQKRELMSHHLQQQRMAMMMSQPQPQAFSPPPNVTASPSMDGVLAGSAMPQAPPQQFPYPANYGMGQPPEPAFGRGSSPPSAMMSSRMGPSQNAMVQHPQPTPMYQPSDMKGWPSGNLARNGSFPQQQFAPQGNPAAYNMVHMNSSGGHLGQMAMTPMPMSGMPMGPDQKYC
* hit, by the source's call; ? = inconclusive; / = not tested or not shown. Compounds with a hit are over-represented: about 3.8% of the library has one in this group of screens.

SMILES	NALP1 yeast inh	Hsp70 activator	HSP90 inh	HSF1 inh	HSF1 activator	pCIP destab
COC(=O)c1c(C)oc(C)c(C(=O)OC)c1=O	21.7*	-0.3	2.2	2.8	2.8	-3.1
c1ccc(-c2nnc(Cn3c4ccccc4c4nc5ccccc5nc43)o2)cc1	/	-0.3	-3.3	/	/	/
c1ccc(-c2csc(Nc3ncccn3)n2)cc1	25.3	0.4	1.7	24.3	41.7	-3.8
O=C(OCc1ccc(Br)cc1F)c1cc2ccccc2oc1=O	27.6	/	-2.0	-8.3	1.0	-2.4
Cc1c(NC(=O)Nc2ccc3c(c2)OCO3)cccc1[N+](=O)[O-]	16.5	/	-4.6	2.6	9.1	-18.5
CCOc1ccc(N2CC(C(=O)NCCc3ccc(S(N)(=O)=O)cc3)CC2=O)cc1 (stereo not drawn)	-9.5	/	-5.2	-8.7	-6.6	2.3
COc1ccc(-n2c(=O)[nH]cc(C(=O)N3CCCc4ccccc43)c2=O)cc1	27.1*	-0.1	2.4	0.2	2.9	4.5
CCOc1ccc(CCNC(=O)Cc2ccc(NC3=NC4CS(=O)(=O)CC4S3)cc2)cc1OCC (stereo not drawn)	-11.3	/	-5.9	-35.4	-42.8	-12.8
O=c1cc(CS(=O)(=O)c2ccccc2)nc(-c2ccncc2)[nH]1	2.0	-0.2	0.7	0.9	27.9	2.8
Cc1cccc(-n2nnc(C(=O)NCc3ccccc3Cl)c2N)c1	27.4*	0.1	-2.8	-2.4	-11.2	0.6
CC(C)CCNC(=S)Nc1ccc([N+](=O)[O-])cc1	91.6*	-0.4	-0.3	1.1	23.2	-0.4
Cc1ccc(/C=C2\Sc3ccccc3C2=O)s1	-0.8	-0.2	-2.5	-2.1	30.3	0.1
C/C(=N\n1nnnc1Nc1ccccc1)c1ccc(N)cc1	8.8	0.2	2.5	72.2	116.9*	-19.5
COc1ccccc1Oc1ccc2c(c1)C(=O)N(c1ccc(O)cc1)C2=O	28.4*	-0.2	1.9	/	/	-3.0
Cc1cc(/C([O-])=C(/C(=S)Nc2ccccc2)[n+]2ccccc2)c(C)n1-c1ccccc1	-3.6	-0.2	-2.5	-60.6*	-61.0	-13.1
O=C(NC1CC(=O)N(c2ccc(Cl)cc2)C1)C1CC1 (stereo not drawn)	/	/	/	1.0	-6.0	/
Cc1ccc(NC2=NC3(CCCC3)N=C(N)N2)c(C)c1	0.0	0.5	3.3	66.1	82.6*	-4.0
OCC1(Cc2cccc(C(F)(F)F)c2)CCN(Cc2cc3ccccc3o2)CC1	13.5	0.0	0.8	43.4	89.1*	-9.1
O=C1c2ccccc2C(=O)C1c1ccc(O)cc1	25.9	-0.1	-0.3	38.7	72.4*	1.2
COc1ccc(NC(=O)c2sccc2C)c([N+](=O)[O-])c1	/	-0.1	-0.6	43.3	74.2*	-6.3
Clc1ccc(COn2nnc3ccccc32)c(Cl)c1	24.3	-0.2	5.0	52.6	85.8*	-8.0
Cn1cnnc1SC1c2cccc3cccc(c23)C1NS(=O)(=O)c1ccccc1 (stereo not drawn)	-7.5	-0.1	-1.1	6.2	24.3	-1.4
Cc1ccc2c(Cl)c(C(=O)NCC3CCCO3)sc2c1 (stereo not drawn)	5.3	0.3	1.2	28.7	54.1*	-1.2
CCCC(=O)Nc1cccc(NC(=O)c2cccc([N+](=O)[O-])c2C)c1	12.9	-0.6	3.3	-70.8*	-76.7	2.4
COC(=O)C1CN(C(=O)c2cccc(OC(F)F)c2)c2ccccc2O1 (stereo not drawn)	2.7	/	3.8	-2.4	22.2	-12.7
CCn1c(SCC(=O)c2ccc(Cl)cc2)nnc1-c1cccs1	9.5	-0.2	2.4	6.3	-7.3	-1.1
COc1ccc2ccccc2c1C1CC(=O)N2CN(Cc3ccco3)CSC2=C1C#N (stereo not drawn)	-13.4	-0.2	3.2	13.1	1.1	-10.1
CSc1ccccc1C(=O)Nc1ncc(C)s1	-16.8	0.1	4.6	12.9	12.2	3.4
Cc1csc(SCc2nnc(-c3ccccc3Br)o2)n1	-19.0	0.0	3.5	22.6	32.5	-1.0
CSc1ccc(/C=N/NC(=O)c2sccc2C)cc1	39.5	-0.1	1.0	41.2	61.6*	2.1
